# Several values for one entry are separate records, joined by “and”; a condition that tells them apart may be missing. Equal entries are not always repeated. Activity calls are given as the source filed them. Unless noted, how the calls were made is not given here.
# Tests used:
# [1] = liver-stage malaria parasite growth inhibition, primary screen, cell-based, HepG2, luciferase luminescence, HepG2 viability (AID 624349; in the data active means parasite load remaining mostly below about 12%, no sharp cut-off; inactive means mostly above about 10%;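 further: 100% = mean of DMSO negative control wells on the same plate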); conditions: P. berghei liver stage in HepG2, luciferase luminescence, concentration not given here; parasite load remaining: stronger effect = lower value; viability: measured here: HepG2 viability without parasites
# [2] = Cy5 fluorescence interference with SSB-bound oligo, artefact control for HCV NS3 helicase inhibitor project, biochemical, NIH Clinical Collection, E. coli SSB (AID 743268)
# [3] = test system: Hepatitis C virus NS3 helicase; test: HCV NS3 helicase inhibitors, primary screen, biochemical, fluorescence polarization, NIH Clinical Collection (AID 743270); conditions: NS3 helicase binding to Cy5-dT15 DNA, stronger effect = higher value, concentration not given here
# [4] = target: Single-stranded DNA-binding protein (Escherichia coli (strain K12)) (UniProt P0AGE0); test: E. coli SSB displacement from DNA, counter-screen for HCV NS3 helicase inhibitor project, biochemical, fluorescence polarization, NIH Clinical Collection (AID 743271; in the data active means inhibition above about 28%); conditions: stronger effect = higher value, concentration not given here
# [5] = fluorescence interference in NS3h assay format, artefact control for HCV NS3 helicase inhibitor project, biochemical, NIH Clinical Collection (AID 743272); conditions: fluorescence interference counterscreen, stronger effect = lower value;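 further: HCV NS3 helicase with a Cy5 labelled single stranded DNA probe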
# [6] = test system: Neuropilin-2 / VEGF-C interaction (human); test: inhibitors of NRP2–VEGF-C binding, biochemical, microplate binding format, z-score (AID 743281); conditions: microplate NRP2/VEGF-C binding assay; stronger effect = lower value
# [7] = stimulators of nuclear beta-catenin in C2C12, primary screen, imaging, WNT3A-conditioned medium, mouse C2C12, NPC library (AID 1117326; in the data active means nuclear beta-catenin stimulation mostly above about 4.2%, no sharp cut-off; inactive means mostly below about 10%); conditions: stronger effect = higher value
# [8] = test system: Hepatitis C virus NS3 helicase; test: HCV NS3 helicase inhibitors, primary screen, biochemical, fluorescence polarization, LOPAC1280 library (AID 687035; in the data active means inhibition above about 37%); conditions: Purified HCV NS3 helicase, Cy5-dT15 ssDNA binding fluorescence polarization; stronger effect = higher value; concentration not given here
# [9] = Cy5 fluorescence quenching or enhancement artefacts, artefact control for HCV NS3 helicase inhibitor project, biochemical, LOPAC1280 (AID 687037); conditions: Cy5-DNA-NS3h complex fluorescence interference counterscreen
SMILES,parasite load remaining [1],viability [1],fluorescence ratio [2],inhibition [3],inhibition [4],fluorescence ratio [5],outcome [6],nuclear beta-catenin stimulation ([7]; at 10 µM),"nuclear beta-catenin stimulation ([7]; stimulation, at 2 µM) [%]",z-score [6],inhibition [8],fluorescence ratio (interference) [9]
Cc1nc2ccc(CN(C)c3ccc(C(=O)N[C@@H](CCC(=O)O)C(=O)O)s3)cc2c(=O)[nH]1,12.1% (inactive),89.6%,0.88 (inactive),-4.59% (inactive),17.7% (inactive),0.88 (inactive),inactive,61.4% (active),62.4,,,
CN1CCN(c2c(F)cc3c(=O)c(C(=O)O)cn4c3c2SCC4)CC1,99.2% (inactive) and 24.3% (inactive),91.2% and 66%,1.04 (inactive),-4.36% (inactive),-3.18% (inactive),0.99 (inactive),inactive,1.2% (inactive),-0.2,,,
CC(C)c1nc(CN(C)C(=O)N[C@H](C(=O)N[C@@H](Cc2ccccc2)C[C@H](O)[C@H](Cc2ccccc2)NC(=O)OCc2cncs2)C(C)C)cs1,53.8% (inactive),79.2%,1.03 (inactive),3.56% (inactive),9.91% (inactive),0.89 (inactive),,7.7% (inactive),5.1,0.723 (inactive),,
CCC(=O)O[C@]1(C(=O)SCF)[C@H](C)C[C@H]2[C@@H]3C[C@H](F)C4=CC(=O)C=C[C@]4(C)[C@@]3(F)[C@@H](O)C[C@@]21C,82.3% (inactive) and 83.8% (inactive),68.2% and 100%,1 (inactive),5.94% (inactive),5.29% (inactive),1.02 (inactive),,0.9% (inactive),2.7,,,
CN1CCC(=C2c3ccccc3CCc3sccc32)CC1,28.2% (inactive) and 50.3% (inactive) and 34.4% (inactive),70.7% and 95.5% and 65.5%,0.99 (inactive),-1.98% (inactive),-0.87% (inactive),0.94 (inactive),,-0.8% (inactive),-1.1,1.11 (inactive),,
CCCOc1ccc(C(=O)OCCN(CC)CC)cc1N,35.3% (inactive) and 89.5% (inactive) and 24.4% (inactive),102% and 98.4% and 98.5%,0.101 (active),-4.09% (inactive),0.29% (inactive),1.02 (inactive),,1.3% (inactive),5.7,,,
O=C(NCCN1CCOCC1)c1ccc(Cl)cc1,153% (inactive) and 134% (inactive),108% and 80.7%,1.03 (inactive),5.94% (inactive),8.37% (inactive),0.99 (inactive),,0.1% (inactive),0.4,-0.561 (inactive),-6% (inactive),0.9 (inactive)
C[C@@H]1C[C@H]2[C@@H]3CCC4=CC(=O)C=C[C@]4(C)[C@@]3(F)[C@@H](O)C[C@]2(C)[C@H]1C(=O)CO,74.3% (inactive),70.8%,0.96 (inactive),-1.97% (inactive),-1.97% (inactive),0.92 (inactive),,-1.6% (inactive),0.6,,,
CC(C)(O)c1ccccc1CC[C@@H](SCC1(CC(=O)O)CC1)c1cccc(/C=C/c2ccc3ccc(Cl)cc3n2)c1,105% (inactive) and 55% (inactive),73.6% and 151%,0.98 (inactive),6.73% (inactive),4.52% (inactive),1.03 (inactive),,9.7% (inactive),-0.2,-0.15 (inactive),,
Nc1nc(F)nc2c1ncn2[C@@H]1O[C@H](CO)[C@@H](O)[C@@H]1O,18.4% (inactive),114%,1.01 (inactive),1.36% (inactive),-2.76% (inactive),1.02 (inactive),,0.3% (inactive),2.3,,,
COc1ccc(C(=O)NCc2ccc(OCCN(C)C)cc2)cc1OC,97.5% (inactive) and 24.6% (inactive),80.4% and 69%,1.04 (inactive),1.19% (inactive),2.98% (inactive),1.05 (inactive),,-0.3% (inactive),1,-0.08 (inactive),,
COc1cc(C(=O)NS(=O)(=O)c2ccccc2C)ccc1Cc1cn(C)c2ccc(NC(=O)OC3CCCC3)cc12,103% (inactive) and 39.6% (inactive),73.8% and 104%,0.99 (inactive),16.2% (active),25.3% (inactive),1.03 (inactive),,0.1% (inactive),0.4,-5.32 (active),,
CC(=O)OCC(=O)NCCCOc1cccc(CN2CCCCC2)c1,165% (inactive) and 103% (inactive) and 34.4% (inactive),104% and 78.4% and 85%,1.04 (inactive),-0.4% (inactive),-0.1% (inactive),1.02 (inactive),,1.8% (inactive),0.4,-0.306 (inactive),,
CCCc1nc(C)c2c(=O)[nH]c(-c3cc(S(=O)(=O)N4CCN(CC)CC4)ccc3OCC)nn12,37.6% (inactive) and 31.5% (inactive) and 37.1% (inactive),202% and 68.7% and 126%,0.94 (inactive),-13.3% (inactive),-1.97% (inactive),0.93 (inactive),inactive,0.1% (inactive),-1,,,
NC1CCN(c2nc3c(cc2F)c(=O)c(C(=O)O)cn3-c2ccc(F)cc2F)C1 (stereo not given),96.2% (inactive) and 26.3% (inactive),82.6% and 76%,0.97 (inactive),-5.15% (inactive),9.91% (inactive),0.98 (inactive),,1% (inactive),0.1,-1.29 (inactive),,
NCC1CCC(C(=O)Oc2ccc(CCC(=O)O)cc2)CC1 (stereo not given),104% (inactive),78.2%,1.02 (inactive),-1.98% (inactive),-3.18% (inactive),0.94 (inactive),,0.5% (inactive),1,-0.934 (inactive),,
C#C[C@]1(O)CC[C@H]2[C@@H]3CCc4cc(OC)ccc4[C@H]3CC[C@@]21C,48% (inactive) and 32.2% (inactive),96.9% and 76.9%,1 (inactive),3.56% (inactive),1.44% (inactive),1 (inactive),,3.3% (inactive),0.6,,,
CC(C)(C(=O)c1cccnc1)c1cccnc1,42.4% (inactive) and 90.8% (inactive) and 15.1% (inactive),102% and 94.8% and 117%,1.03 (inactive),1.36% (inactive),1.05% (inactive),0.96 (inactive),,4.8% (inactive),1.3,,,
C#C[C@]1(O)CC[C@H]2[C@@H]3CCc4cc(O)ccc4[C@H]3CC[C@@]21C,111% (inactive),66.2%,0.98 (inactive),1.98% (inactive),-0.87% (inactive),0.92 (inactive),,1.5% (inactive),0.8,,,
CC(=O)O[C@H]1C[C@@H]2CC[C@@H]3[C@H](CC[C@@]4(C)[C@H]3C[C@H]([N+]3(C)CCCCC3)[C@@H]4OC(C)=O)[C@@]2(C)C[C@@H]1N1CCCCC1,67.6% (inactive) and 50.8% (inactive),76.1% and 73.5%,1 (inactive),-0.22% (inactive),5.91% (inactive),1 (inactive),,-1.4% (inactive),-1.2,,,
CC(C)(C)NC(=O)[C@H]1CC[C@H]2[C@@H]3CC[C@H]4NC(=O)C=C[C@]4(C)[C@H]3CC[C@]12C,85.8% (inactive) and 62.9% (inactive) and 31.1% (inactive),103% and 63% and 78%,1.05 (inactive),0.4% (inactive),-2.41% (inactive),1.02 (inactive),,5.2% (inactive),2,,,
CC1(C)O[C@@H]2C[C@H]3[C@@H]4C[C@H](F)C5=CC(=O)C=C[C@]5(C)[C@@]4(F)[C@@H](O)C[C@]3(C)[C@]2(C(=O)CO)O1,46.3% (inactive) and 25.1% (inactive),96.3% and 68%,1 (inactive),-1.36% (inactive),0.29% (inactive),0.97 (inactive),,-1.6% (inactive),2,,,

# From PubChem BioAssay
